PubChem BioAssay
Several values for one entry are separate records, joined by “and”; a condition that tells them apart may be missing. Identical values can stand only once. Activity calls are given as the source filed them.

What was measured:
[1] = anti-His antibody binders, primary screen, artefact control for SMM control protein annotation, biochemical, small-molecule microarray, 635 nm fluorescence (AID 1128); conditions: anti-His Alexa647 antibody binding, higher = more signal;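 further: score merges feature fluorescence with signal-to-noise for each printed compound spot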
[2] = test system: Human papillomavirus type 1a E7 protein (residues 1-88); test: HPV1a E7 small-molecule binders, primary screen, biochemical, small-molecule microarray, residues 1-88, 635 nm (AID 1129); conditions: small-molecule microarray binding, fluorescence 635 nm; higher = more signal
[3] = target: Focal adhesion kinase 1 (Homo sapiens) (UniProt Q05397); test: small-molecule microarray binders of FAK, primary screen, biochemical, 635/667 nm fluorescence, BSA, DTT (AID 1130); conditions: PTK2 binding, 635 nm fluorescence, higher = more signal;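 further: composite of spot emission at 667 nm and signal to noise over triplicate slides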
[4] = test system: Fibrinogen (Alexa647-labelled); test: fibrinogen binders on compound microarrays, profiling panel, artefact control for SMM control-protein annotation, biochemical, small-molecule microarray, 635/667 nm fluorescence (AID 1131); conditions: fibrinogen-A647 binding fluorescence, higher = more signal;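 further: z-score merges 667 nm fluorescence with per-spot signal-to-noise over triplicate slides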
[5] = target: Follistatin (Homo sapiens) (UniProt P19883); test: follistatin binders on small-molecule microarrays, primary screen, biochemical, small-molecule microarray, 635/667 nm fluorescence (AID 1132); conditions: FST binding, 635 nm fluorescence, higher = more signal
[6] = target: Fibroblast growth factor 2 (Homo sapiens) (UniProt P09038); test: FGF2 binders on small-molecule microarrays, primary screen, biochemical, small-molecule microarray, 635/667 nm fluorescence (AID 1133); conditions: small-molecule microarray binding, FGF2, fluorescence 635/667; higher = more signal
[7] = mitochondrial membrane potential change in A549 cells, profiling panel, cell-based, JC-1 fluorescence, basal, 24 h, 100 nL (AID 1138); conditions: higher = more signal;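 further: A549 lung adenocarcinoma cells under basal conditions with no added stimulus; test concentration not given here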
Lefty1 = Lefty1 binders on small-molecule microarrays, primary screen, biochemical, small-molecule microarray, 635/667 nm fluorescence (AID 1139); conditions: small-molecule microarray binding, fluorescence 635/667; higher = more signal
[8] = test system: wheat germ agglutinin (Triticum aestivum), Alexa647-labelled; test: wheat germ agglutinin binders on compound microarrays, profiling panel, artefact control for SMM control-protein annotation, biochemical, small-molecule microarray, 635/667 nm fluorescence (AID 1140); conditions: WGA-A647 binding, 635 nm fluorescence, higher = more signal;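 further: score merges 667 nm feature emission with signal to noise over triplicate slides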
[9] = target: Luciferin 4-monooxygenase (Photinus pyralis) (UniProt P08659); test: firefly luciferase enzyme inhibitors, primary screen, biochemical, luminescence, purified enzyme, 2006 set (AID 1141); conditions: SteadyGlo luminescence, 30 min, higher = more signal, called active from +8 up or from −8 down;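 further: cell-free assay with purified firefly luciferase at 100 ng per well in PBS; test concentration not given here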
Luciferin 4-monooxygenase (Photinus pyralis), sequence (P08659 whole entry, looked up): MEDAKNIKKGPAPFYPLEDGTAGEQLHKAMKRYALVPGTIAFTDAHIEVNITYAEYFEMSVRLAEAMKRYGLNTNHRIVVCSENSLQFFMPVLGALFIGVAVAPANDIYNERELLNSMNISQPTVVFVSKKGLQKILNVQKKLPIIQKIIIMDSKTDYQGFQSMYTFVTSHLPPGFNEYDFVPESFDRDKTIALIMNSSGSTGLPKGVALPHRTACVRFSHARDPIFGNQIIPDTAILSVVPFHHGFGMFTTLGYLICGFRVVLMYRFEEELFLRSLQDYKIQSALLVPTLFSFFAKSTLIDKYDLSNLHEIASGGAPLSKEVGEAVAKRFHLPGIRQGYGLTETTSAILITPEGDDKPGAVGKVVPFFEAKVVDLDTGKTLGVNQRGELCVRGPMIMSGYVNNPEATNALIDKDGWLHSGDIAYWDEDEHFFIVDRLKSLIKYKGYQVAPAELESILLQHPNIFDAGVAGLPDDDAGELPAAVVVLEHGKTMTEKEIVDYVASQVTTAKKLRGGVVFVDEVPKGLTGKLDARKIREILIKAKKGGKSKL

Fibroblast growth factor 2 (Homo sapiens), sequence (P09038 whole entry, looked up): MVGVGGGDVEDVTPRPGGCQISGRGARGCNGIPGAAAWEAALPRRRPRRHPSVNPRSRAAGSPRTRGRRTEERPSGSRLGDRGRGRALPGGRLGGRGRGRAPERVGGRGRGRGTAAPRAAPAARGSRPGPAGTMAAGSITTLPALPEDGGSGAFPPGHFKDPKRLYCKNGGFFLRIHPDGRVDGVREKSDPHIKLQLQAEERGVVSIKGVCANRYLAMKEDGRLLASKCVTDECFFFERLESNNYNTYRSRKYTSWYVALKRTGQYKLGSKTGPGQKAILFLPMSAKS
Focal adhesion kinase 1 (Homo sapiens), sequence (Q05397 whole entry, looked up): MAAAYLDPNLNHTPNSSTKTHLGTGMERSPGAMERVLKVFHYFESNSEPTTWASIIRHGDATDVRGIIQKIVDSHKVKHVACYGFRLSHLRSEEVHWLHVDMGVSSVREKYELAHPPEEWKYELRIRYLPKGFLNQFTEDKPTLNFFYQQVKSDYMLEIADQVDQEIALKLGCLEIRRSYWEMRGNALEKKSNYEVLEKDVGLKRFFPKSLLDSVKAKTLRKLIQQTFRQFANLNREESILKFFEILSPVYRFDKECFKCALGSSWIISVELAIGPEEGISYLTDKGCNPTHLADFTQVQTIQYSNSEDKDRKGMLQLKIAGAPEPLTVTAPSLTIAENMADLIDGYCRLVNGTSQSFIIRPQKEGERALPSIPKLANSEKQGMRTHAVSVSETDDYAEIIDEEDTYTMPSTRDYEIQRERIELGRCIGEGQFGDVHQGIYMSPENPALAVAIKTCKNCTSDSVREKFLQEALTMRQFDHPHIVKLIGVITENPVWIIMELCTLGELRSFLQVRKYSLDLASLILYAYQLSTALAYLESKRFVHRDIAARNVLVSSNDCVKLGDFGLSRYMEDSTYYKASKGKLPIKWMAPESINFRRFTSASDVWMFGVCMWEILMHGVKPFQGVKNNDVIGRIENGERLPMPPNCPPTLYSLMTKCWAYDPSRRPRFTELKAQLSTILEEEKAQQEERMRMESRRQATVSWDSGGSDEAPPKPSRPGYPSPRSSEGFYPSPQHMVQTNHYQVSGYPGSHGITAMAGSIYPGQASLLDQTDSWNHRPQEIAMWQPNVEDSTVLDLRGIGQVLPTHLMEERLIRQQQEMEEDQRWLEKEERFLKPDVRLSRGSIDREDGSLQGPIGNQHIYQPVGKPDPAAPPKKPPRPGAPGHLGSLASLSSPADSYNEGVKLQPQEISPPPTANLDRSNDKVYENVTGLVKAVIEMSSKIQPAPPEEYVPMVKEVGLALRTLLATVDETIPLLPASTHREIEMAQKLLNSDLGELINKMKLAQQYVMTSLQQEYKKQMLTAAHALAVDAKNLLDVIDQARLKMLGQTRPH
Follistatin (Homo sapiens), sequence (P19883 whole entry, looked up): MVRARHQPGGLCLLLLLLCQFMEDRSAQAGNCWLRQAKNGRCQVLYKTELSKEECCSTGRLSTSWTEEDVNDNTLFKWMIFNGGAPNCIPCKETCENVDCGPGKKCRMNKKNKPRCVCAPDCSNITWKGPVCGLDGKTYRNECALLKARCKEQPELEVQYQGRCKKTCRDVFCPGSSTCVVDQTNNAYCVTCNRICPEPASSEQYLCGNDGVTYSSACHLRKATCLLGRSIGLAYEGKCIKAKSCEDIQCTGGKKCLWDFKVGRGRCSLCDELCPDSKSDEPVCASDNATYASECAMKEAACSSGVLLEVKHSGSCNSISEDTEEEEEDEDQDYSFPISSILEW

| SMILES | composite z-score [1] | composite z-score [2] | composite z-score [3] | composite z-score [4] | composite z-score [5] | composite z-score [6] | z-score [7] | composite z-score (Lefty1) | composite z-score [8] | z-score [9] |
| --- | --- | --- | --- | --- | --- | --- | --- | --- | --- | --- |
| C[N+](C)(C)CCCCCCNC(=O)[C@H]1C[C@H]2C(=O)N[C@@H](CCCC[N+](C)(C)C)C(=O)N2[C@H]1c1cccc(OCCO)c1 | 1.91 and 1.46 | 0.516 and -0.266 | -0.063 and 0.0884 | 0.638 and -0.338 | 1.39 and 1.43 | 1.82 and 1.66 | 0.357 and -0.307 | 1.59 and 0.768 | 0.348 and 0.29 | -0.0709 (inactive) and 0.15 (inactive) |
| CC[C@@H]1C(Sc2ccccc2)C(C(=O)O)[C@H](c2ccc(C)cc2)N1S(=O)(=O)c1ccc(C)cc1 (stereo not given in full) | 1.81 and 0.489 | 1.25 and 1.17 | 0.994 and 0.704 | 1.03 | 0.427 and 0.634 | -0.375 and -0.193 | -0.102 and 0.13 | -0.642 and 0.533 | 0.707 and 0.804 | 0.534 (inactive) and -0.0047 (inactive) |
| CCC[C@@H]1C[C@@]1(CCC)[C@@H](NC(=O)c1ccc(-c2ccccc2)cc1)c1cccc(Cl)c1 | -0.844 and 1.8 | -0.817 and 0.53 | 0.589 and 0.541 | -0.427 and 0.367 | -0.0957 and 0.115 | -0.817 and -0.244 | 0.122 and 1.45 | -0.16 and -0.268 | -0.463 and 0.469 | 1.01 (inactive) and 1.76 (inactive) |
| C=CCN(CCCCC)C(=O)C1N(CCOCCO)C(=O)C2C(C(=O)O)C3C=CC21O3 (stereo not given) | -0.749 and -1.54 | -1.08 and -0.838 | -0.527 and -1.09 | -1.97 and -0.97 | -0.98 and -2.75 | -2.29 and -2.04 | 0.586 and -0.536 | -1.41 and -1.91 | -1.19 and -2.06 | 0.171 (inactive) and 0.472 (inactive) |
| COC(=O)C1=C(C)N(Cc2ccccc2)C2=C3C(=O)N(c4ccccc4)C(=O)[C@@H]3[C@@](O)(C(=O)OC)C(=O)N2[C@@H]1c1ccccc1 | 0.387 and 0.668 | 0.186 and 1.1 | 0.14 and 0.113 | 0.212 and 0.393 | 0.988 and 0.726 | 1.63 and 0.5 | 0.895 and 1.76 | 0.823 and 0.745 | 0.0882 and 0.764 | -0.471 (inactive) and -1.33 (inactive) |
| COC(=O)[C@H](C)NC(=O)CCC1CC(OC(=O)NCCc2ccc(F)cc2)CC2(CCCC(COC(=O)NCCCN3CCCC3=O)O2)O1 (stereo not given in full) | 0.944 | 1.17 | 0.534 | 0.872 | 1.03 | 1.3 | -0.498 | 1.55 | 0.526 | 0.824 (inactive) |
| C=CCN(Cc1ccccc1)C(=O)C1N(CCCCCCO)C(=O)C2C(C(=O)O)C3C=CC21O3 (stereo not given) | 0.193 and -0.664 | -0.363 and -0.297 | 0.0147 and -0.339 | -0.923 and -1.99 | -1.42 and -1.07 | -1.88 and -2.94 | -0.38 and 0.344 | -1.84 and -1.78 | -0.834 and -0.785 | 1.01 (inactive) and 1.33 (inactive) |
| C[N+](C)(C)CCCCNC(=O)[C@H]1C[C@H]2C(=O)N[C@@H](CCCC[N+](C)(C)C)C(=O)N2[C@H]1c1cccc(OCCO)c1 | 1.98 and 1.03 | -0.166 and 0.848 | -0.389 and -0.117 | -0.816 and -0.179 | 1.49 and 1.53 | 1.93 and 1.73 | -0.59 and -0.114 | 1.75 and 1.59 | -1.07 and 1.04 | 0.254 (inactive) and 0.0887 (inactive) |
| CC(CO)N1C(=O)[C@@H]2C3C(=O)OCCC=C[C@H]3OC23C=CCN(c2ccc4ccccc4c2)C(=O)[C@@H]13 (stereo not given in full) | 0.62 and 1.59 | -0.203 and -0.362 | -0.192 and 0.525 | -0.986 and -1.18 | -0.0475 and -0.0413 | -1.53 and -0.879 | 0.638 and 0.972 | -0.0302 and -0.337 | -0.388 and 0.771 | -0.618 (inactive) and -0.657 (inactive) |
| COCn1c2ccccc2c2nnc(C(C)=O)nc21 | 0.185 and -0.0618 | -0.582 and -0.0453 | 0.0699 and -0.0566 | -0.0349 and 0.202 | 0.295 and 0.221 | 0.537 and 0.273 | -1.22 and -1.45 | 0.419 and 0.53 | -0.114 and -0.144 | 0.891 (inactive) and 0.305 (inactive) |
| C=CCN(CCCC)C(=O)C1N(CCCCCCO)C(=O)C2C(C(=O)O)C3C=CC21O3 (stereo not given) | -1.27 and 0.826 | -0.618 and -0.472 | -0.725 and -0.445 | -0.574 and -1.65 | -1.74 and -2.89 | -1.97 and -2.02 | -0.242 and 0.214 | -2.3 and -2.2 | 0.483 and -1.28 | 0.314 (inactive) and 0.488 (inactive) |
| CC(C)=CCCC(C)=CCON=C1C[C@@H](O)[C@@H](O)[C@@H]2[C@@H]3C(=O)N([C@@H](C)c4ccccc4)C(=O)[C@@H]3CC[C@H]12 | 0.798 | 1.01 | 0.89 | 0.558 | 0.676 | 0.364 | 0.824 | 0.581 | 0.324 | -0.677 (inactive) |
| CC(C)N1CC=CC23O[C@@H]4C=CCCOC(=O)C4[C@H]2C(=O)N(C(C)CO)[C@@H]3C1=O (stereo not given in full) | 0.412 and -0.876 | -0.149 and -1.45 | -0.214 and -0.327 | -0.367 and -0.617 | -1.72 and -1.22 | -1.55 and -0.107 | 0.615 and 0.4 | -0.674 and -1.22 | -0.759 and -1.45 | -0.509 (inactive) and -0.916 (inactive) |
| CC(CO)N1C(=O)[C@@H]2C3C(=O)OCCC=C[C@H]3OC23C=CCN(Cc2ccccc2)C(=O)[C@@H]13 (stereo not given in full) | -0.814 and -1.05 | -0.716 and -0.415 | 0.275 and -0.855 | -1.73 and -0.886 | -0.972 and -1.08 | -0.995 and -0.746 | 0.739 and 0.735 | -1.17 and -0.88 | -1.16 and -0.612 | -0.965 (inactive) and -0.875 (inactive) |
| O=C1NC(=O)C2C1C=CC(C(O)c1ccc([N+](=O)[O-])cc1)N2Nc1ccc(Cl)cc1Cl (stereo not given) | 0.396 and 0.455 | 1.14 and 1.18 | 0.649 and 0.342 | 0.969 and 0.703 | 0.816 and 0.774 | 0.202 and -0.279 | 0.824 and -0.201 | -0.427 and -0.899 | 0.751 and 1.39 | -1.81 (inactive) and -2.34 (inactive) |
| C=C(C)C(=O)OC[C@@H]1CN2[C@@H](CC[C@@H](C)[C@@H]2c2ccc(Br)cc2)C(=O)O1 | -0.0452 | 0.818 | 0.213 | 0.762 | 0.55 | 0.854 | 1.77 | 0.966 | 0.146 | -0.721 (inactive) |
| C=CCN(C(=O)C(c1cccs1)N(C(=O)/C=C\C(=O)O)c1ccc(CCO)cc1)C(C)(C)C (stereo not given) | 0.381 and 2.21 | 0.07 and 0.0514 | 0.721 and -0.265 | -0.548 and -3.6 | -0.985 and -1.66 | -1.22 and -1.05 | 0.428 and 0.741 | -1.76 and -2 | 0.559 and -0.287 | -0.928 (inactive) and -0.538 (inactive) |
| C=CCN(CCCC)C(=O)C1N(CCOCCO)C(=O)C2C(C(=O)O)C3C=CC21O3 (stereo not given) | 1.11 and -1.66 | -0.741 and -0.901 | -0.619 and -0.291 | -1.43 and -0.885 | -0.817 and -1.32 | -1.68 and -1.4 | -0.409 and -0.724 | -1.6 and -2.23 | -0.557 and -0.16 | 0.694 (inactive) and 0.806 (inactive) |
| C[C@@H]1CC[C@H]2C(=O)NC[C@@H](O)CN2[C@H]1c1ccc(Br)cc1 | -0.035 and -0.372 | -0.165 and -0.298 | 0.0377 and -0.438 | -0.0102 and 0.0552 | -0.175 and -0.142 | 0.0825 and 0.314 | -0.386 and 1.68 | 0.396 and 0.0488 | -0.2 and -0.0411 | 0.29 (inactive) and -0.467 (inactive) |
